Mcl1 Bid PPI = disrupts binding of human Mcl-1 to Bid peptide; TR-FRET Mcl-1/Bid-Dy647 peptide binding, 1536-well; inhibition, % at 21.7 µM; 0.97% of 220,000 active; AID 1021;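 active means compounds that cut the binding signal by more than half at the single screening dose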;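 further: His-tagged Mcl-1 with europium anti-His antibody binding Bid BH3 peptide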
Target sequence (Q07820 whole entry, looked up): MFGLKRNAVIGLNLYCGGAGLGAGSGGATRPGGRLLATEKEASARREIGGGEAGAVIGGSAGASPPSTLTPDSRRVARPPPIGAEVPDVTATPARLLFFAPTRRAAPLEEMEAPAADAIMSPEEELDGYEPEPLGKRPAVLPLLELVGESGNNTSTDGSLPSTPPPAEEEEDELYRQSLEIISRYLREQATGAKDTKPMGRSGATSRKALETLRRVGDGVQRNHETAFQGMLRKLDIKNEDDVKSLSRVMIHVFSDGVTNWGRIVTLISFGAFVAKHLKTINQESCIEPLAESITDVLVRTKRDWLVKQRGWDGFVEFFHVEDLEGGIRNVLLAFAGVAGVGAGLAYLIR
14-3-3 Bad PPI = disrupts binding of bovine 14-3-3 zeta to phospho-Bad peptide. P63103. TR-FRET 14-3-3zeta/Dy647-pBad peptide displacement, 1 h. inhibition, % at 21.7 µM. 0.71% of 220,000 active. AID 781;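 active means inhibition above about 70%, limit read from the data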
Target sequence (P63103 whole entry, looked up): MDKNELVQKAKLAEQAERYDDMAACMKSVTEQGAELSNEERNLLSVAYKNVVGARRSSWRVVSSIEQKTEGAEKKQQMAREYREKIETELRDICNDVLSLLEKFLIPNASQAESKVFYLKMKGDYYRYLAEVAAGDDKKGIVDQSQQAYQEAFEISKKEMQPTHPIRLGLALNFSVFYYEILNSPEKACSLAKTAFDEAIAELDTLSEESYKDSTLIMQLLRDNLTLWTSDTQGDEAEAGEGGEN
eIF4E-4G inh = inhibitors of eIF4E and eIF4G interaction in translation initiation; TR-FRET eIF4E-eIF4GI(517-606) binding, 2 h; AID 782; inhibition, % at 21.7 µM; P63073+Q04637; 0.37% of 220,000 active;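 active means inhibition above about 30%, limit read from the data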
Mcl-1 Bim block = human Bim-Mcl-1 interaction inhibition | Q07820 | Bead-based flow cytometry, Bim peptide-Mcl-1 binding | inhibition, % at 10 µM | 0.1% of 190,000 active; in the data active means inhibition above about 40%
Pf gametocyte = kills late stage P. falciparum gametocytes; P. falciparum stage V gametocytes, ATP luminescence, 24 h; AID 743093; inhibition, % at 10.9 µM; 0.065% of 150,000 active;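 active means inhibition above the mean plus 3 SD of compounds within the control limits, set per campaign, cut at about 38% in these data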
Mcl1 Noxa PPI = disrupts binding of human Mcl-1 to Noxa peptide | Q07820 | TR-FRET Mcl-1/Noxa peptide binding, 2 h | inhibition, % at 21.7 µM | 1.5% of 220,000 active | AID 1022;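 active means compounds that cut the protein-peptide binding signal by more than 50% relative to plate controls in a single-dose test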;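 further: His-tagged Mcl-1 with rhodamine Noxa BH3 peptide and terbium anti-His antibody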
Each line names hits and unclear results; the compound was inactive in the other large screens; [ ] = dose if it differs, or a comment. In the library only some 2.7% were active in any assay of this set; here they are far more common.

COc1ccccc1N1CCN(S(=O)(=O)c2ccccc2)CC1	none
O=C(Nc1ccc2c(c1)OCCO2)c1ccccn1	none
C#CCn1c(=NC(=O)c2ccc(S(=O)(=O)N3CCc4ccccc4C3)cc2)sc2cc(S(N)(=O)=O)ccc21	none (no result: Pf gametocyte)
O=C(NN1CCOCC1)c1cccc(COc2cccc(Br)c2)c1	14-3-3 Bad PPI 92.7
CCN(CC)S(=O)(=O)c1ccc(C(=O)N2CCCCC2)cc1	none
Cc1cccc(NC(=O)Cn2c(O)c(N=NC(=O)c3ccccc3O)c3ccccc32)c1	Mcl1 Bid PPI 66, Mcl1 Noxa PPI 66
COc1ccc(-c2noc(-c3cccs3)n2)cc1OC	Mcl1 Bid PPI 58 (no result: Mcl-1 Bim block)
CCOC(=O)c1c(-c2cccc([N+](=O)[O-])c2)csc1NC(=O)CCCOc1ccccc1OC	none (no result: Pf gametocyte)
S=c1[nH]nc(-c2ccc3ccccc3n2)o1	14-3-3 Bad PPI 82[fluorescence artefact?] (no result: Pf gametocyte)
CC(C)(C)[C@@H]1COC(=O)[C@H](Cc2ccc(F)cc2)C/C=C\C[C@@H](CC(=O)N(CCO)Cc2ccccc2)C(=O)N1	none (no result: Mcl1 Bid PPI, 14-3-3 Bad PPI, eIF4E-4G inh, Mcl-1 Bim block, Mcl1 Noxa PPI)
COc1cc(/C=C2\SC(=O)N(CCNC(=O)c3sc4cc(F)ccc4c3Cl)C2=O)cc(OC)c1OC	none
C#CCn1c(=NC(=O)c2sc3ccccc3c2Cl)sc2cc(S(N)(=O)=O)ccc21	14-3-3 Bad PPI 77[fluorescence artefact?]
COc1cccc(/C=N/N2CCN(C3c4ccccc4-c4ccccc43)CC2)c1O	none (no result: Mcl-1 Bim block)
Cc1ccc(C(=O)O)cc1-c1ccc(C=C2C(=O)c3ccccc3C2=O)o1	Mcl1 Noxa PPI 56.8
CS(=O)(=O)c1cnc2c(-c3ccsc3)cnn2c1N	none
N=C1/C(=C/c2ccc(-c3cccc(C(=O)O)c3)o2)C(=O)N=C2SC=C(c3ccccc3)N12	Mcl1 Bid PPI 98, 14-3-3 Bad PPI 93, eIF4E-4G inh 80, Mcl1 Noxa PPI 109
COc1ccc2nc(NC(=O)CSc3nnc(N)s3)sc2c1	Mcl1 Noxa PPI 54
c1ccc2c(c1)ncn2CCCCOc1ccc2c(c1)CCC2	Mcl1 Bid PPI 69
O=C(CSc1nc2c(cnn2-c2ccc(F)cc2)c(=O)[nH]1)N1CCCc2ccccc21	Mcl1 Bid PPI 94.0 (no result: Pf gametocyte)
CC(C)(C)c1[nH]nc2c1C(c1ccc(OC(=O)c3ccco3)cc1)C(C#N)=C(N)O2 (configuration not stated)	eIF4E-4G inh 42.9 (no result: Pf gametocyte)
O=C(O)CSc1cc(C(=O)c2ccccc2O)cn2c(=O)c3c4c(sc3nc12)CCCC4	Mcl1 Bid PPI 51, 14-3-3 Bad PPI 75, Mcl1 Noxa PPI 80 (no result: Mcl-1 Bim block)
Cc1cc(-c2csc(NC(=O)c3ccc(=O)n(C)n3)n2)c(C)n1CC1CCCO1 (configuration not stated)	Mcl1 Noxa PPI 54 (no result: Pf gametocyte)
O=C(Oc1ccc(Nc2ncnc3ccccc23)cc1)c1cccnc1	Mcl1 Bid PPI 73, 14-3-3 Bad PPI 82
O=C(Nc1cccnc1)c1ccc(S(=O)(=O)c2ccc(Cl)cc2)cc1	14-3-3 Bad PPI 85
CC1=C(C(=O)Nc2ccccc2)C(c2cccs2)NC(=O)N1 (configuration not stated)	none
COC(=O)c1c(NC(C)=O)sc2c1CCCCC2	none
NC(N)=N/N=C/c1ccc(Cl)cc1Cl	Mcl1 Bid PPI 51 (no result: Mcl-1 Bim block)
O=C(Nn1cnnc1)c1ccccc1CCc1ccccc1	Mcl1 Bid PPI 97.1 (no result: Pf gametocyte)
C/C(=N/NC(=O)CNC(=O)c1cccnc1)c1ccc([N+](=O)[O-])cc1	Mcl1 Noxa PPI 72.9
COC(=O)c1ccc(CSc2nnc(NC(=O)C3CC(=O)N(Cc4ccc(C)cc4)C3)s2)cc1 (configuration not stated)	none (no result: Pf gametocyte)
CC(/C=C1\SC(=S)N(CCCC(=O)Nc2ccc(C(=O)O)cc2)C1=O)=C\c1ccccc1	Mcl1 Noxa PPI 52.5
Cc1ccc(-c2nc3ncccn3c2NC(=O)C2CC2)cc1	none (no result: Pf gametocyte)
Cc1cc2nc(-c3ccc(SCC(=O)N4CCOCC4)nc3)[nH]c2cc1C	none (no result: Pf gametocyte)
CCOC(=O)C1CCN(C(=O)/C=C/c2ccc(OC)cc2)CC1	none (no result: Pf gametocyte)
O=C(CC1S/C(=N/N=C/c2ccco2)NC1=O)Nc1ccccc1 (configuration not stated)	none
CCCCOC(=O)CCc1c(C)n[nH]c1C	none (no result: Mcl-1 Bim block)
COc1ccc(CCNC(=O)CN(c2ccc(OC)c(OC)c2)S(C)(=O)=O)cc1	Mcl1 Noxa PPI 75 (no result: Pf gametocyte)
COc1cccc(C(=O)NC2CC3CCCC(C2)N3CC(=O)Nc2ccccc2)c1 (configuration not stated)	Mcl1 Bid PPI 54, 14-3-3 Bad PPI 83[fluorescence artefact?], Mcl1 Noxa PPI 66 (no result: Pf gametocyte)
CCc1ccccc1NC(=S)NCC1CCN(c2ccc(OC)cc2)C1 (configuration not stated)	none (no result: Mcl-1 Bim block)
Nc1nc(N)c(N=Nc2ccc(C(=O)O)cc2)c(N)n1	none (no result: Mcl-1 Bim block, Pf gametocyte)
O=C(COC(=O)Cc1ccc(Br)cc1)NCc1ccc(F)cc1	none (no result: Pf gametocyte)
O=C(NNC1CC(=O)N(c2ccccc2)C1=O)c1ccc(COc2ccccc2Cl)o1 (configuration not stated)	none
Cc1cc2ncn(/N=C/c3ccc([N+](=O)[O-])s3)c2cc1C	Mcl1 Noxa PPI 87.3 (no result: Pf gametocyte)
CCCCC(=O)Nc1sc(C(=O)N(CC)CC)c(C)c1C(=O)OC	none
Cc1nn(C)c(C)c1NC(=O)c1ccc(S(=O)(=O)N(C)C)cc1	none (no result: Pf gametocyte)
Cc1ccc(S(=O)(=O)CCC(=O)N2CCN(c3ccc(Cl)cc3)CC2)cc1	none (no result: Pf gametocyte)
C=CCSC1=NNC(c2ccc(C(C)(C)C)cc2)=NN1	none (no result: Mcl-1 Bim block)
O=C(O)c1cccc(-n2cccc2/C=C2\NC(=O)N(Cc3ccc(F)cc3)C2=O)c1	none
O=C(CCC(=O)N/N=C/c1ccccc1O)NCc1ccccc1	none (no result: Pf gametocyte)
CN(C)S(=O)(=O)c1cccc(-n2sc3ccccc3c2=O)c1	eIF4E-4G inh 56 (no result: Pf gametocyte)
COc1ccc(CN2CCCC(C(=O)N3CCCC3)C2)cc1 (configuration not stated)	none
Clc1ccc(OCCOCCN2CCCCC2)c(Br)c1	Mcl1 Bid PPI 62.4
Cc1c(C(=O)N2CCOCC2)sc(NC(=O)c2ccc3c(c2)OCO3)c1C#N	none (no result: Pf gametocyte)
Cc1cc(=O)oc2cc(OCC(=O)OC(C)C(=O)NC3CCCC3)ccc12 (configuration not stated)	none
CSC1=N/C(=C\c2ccccc2F)C(=O)S1	Mcl1 Bid PPI 100, Mcl1 Noxa PPI 92
O=S(=O)(NCc1ccccc1)c1cccc(S(=O)(=O)N2CCOCC2)c1	Mcl1 Bid PPI 81
COC(=O)C1=C(C(=O)OC)C(c2cc(Br)ccc2O)c2sc(=O)[nH]c2S1 (configuration not stated)	Mcl1 Noxa PPI 87.0
CCOC(=O)c1c(-c2cccc([N+](=O)[O-])c2)csc1NC(=O)CCCOc1ccccc1	eIF4E-4G inh 76
O=C(Nc1ccc([N+](=O)[O-])cc1)Nc1ccc(N2CCOCC2)c2nonc12	Mcl1 Noxa PPI 94
O=C(Cn1[nH]c(=O)c2ccccc2c1=O)OCC(=O)N1CCc2ccccc2C1	Mcl1 Bid PPI 83
CCSC1=NC2(CCCCC2)Nc2sc3c(c21)CCCC3	Mcl1 Bid PPI 74 (no result: Pf gametocyte)

Screening data as filed in PubChem BioAssay.
